Active and inactive are the calls of the source. The calls were made as follows: active = hit-call score of the fitted dose curve at least 0.9, where 1 is the maximum; inactive = score below 0.9.
read-out: Matrix Metallopeptidase 1 (MMP1), MMP1 (gene 4312); test: BSK_BE3C_MMP1: BioMAP Diversity Plus: BE3C Assay for Matrix Metallopeptidase 1 (MMP1) Biomarker Activity (AID 2283024); settings: primary human bronchial epithelial cells; actives raise or lower the signal
In short: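 Primary human bronchial epithelial cells were dosed with test chemicals, and MMP1 levels were measured by ELISA 24 h later. Data were fitted bidirectionally against DMSO as the negative control and activity baseline.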

Structure (SMILES) | outcome
c1ccc2c(c1)-c1ccc3ccc4cccc5cc-2c1c3c45 | inactive
NC(=O)c1c(Cl)cccc1Cl | inactive
CC=CC(=O)C1=C(C)C=CCC1(C)C | inactive
O=C1OC2(c3ccc(O)cc3Oc3cc(O)ccc32)c2ccccc21 | inactive
OCCN1CCOCC1 | inactive

read-out: not listed separately; test: BSK_3C_Vis: BioMAP Diversity Plus: 3C Assay for Morphology Visualization (AID 2283025); settings: primary human endothelial cells (HUVEC);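 also: fitted both ways so gain or loss versus DMSO counts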
In short: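 Human umbilical vein endothelial cells in the 3C system were imaged by light microscopy 24 h after chemical dosing to record cell morphology. Activity was fitted bidirectionally against DMSO as negative control and baseline; the endpoint serves as a background control.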

Structure (SMILES) | AC50 | outcome
c1ccc2c(c1)-c1ccc3ccc4cccc5cc-2c1c3c45 | 4.52 µM (active) | 
NC(=O)c1c(Cl)cccc1Cl |  | inactive
CC=CC(=O)C1=C(C)C=CCC1(C)C |  | inactive
O=C1OC2(c3ccc(O)cc3Oc3cc(O)ccc32)c2ccccc21 |  | inactive
OCCN1CCOCC1 |  | inactive

read-out: Pselectin, SELP (gene 6403); test: BSK_4H_Pselectin: BioMAP Diversity Plus: 4H Assay for Pselectin Biomarker Activity (AID 2283026); settings: primary human endothelial cells (HUVEC); actives raise or lower the signal
In short: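 Primary human umbilical vein endothelial cells were exposed to test chemical for 24 h, then cell-surface P-selectin was quantified by ELISA. Activity was fitted bidirectionally against DMSO as negative control and baseline.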

Structure (SMILES) | outcome
c1ccc2c(c1)-c1ccc3ccc4cccc5cc-2c1c3c45 | inactive
NC(=O)c1c(Cl)cccc1Cl | inactive
CC=CC(=O)C1=C(C)C=CCC1(C)C | inactive
O=C1OC2(c3ccc(O)cc3Oc3cc(O)ccc32)c2ccccc21 | inactive
OCCN1CCOCC1 | inactive

read-out: not listed separately; test: BSK_4H_SRB: Viability Assessment in the BioMAP Diversity Plus: 4H Assay (AID 2283027); settings: primary human endothelial cells (HUVEC);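 also: cells exposed to compound for 24 h before staining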
In short: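 Human umbilical vein endothelial cells, 24 h after chemical dosing; total protein measured by 0.1% sulforhodamine B staining after 10% TCA fixation, read at 560 nm. Bidirectional fitting against DMSO.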

Structure (SMILES) | outcome
c1ccc2c(c1)-c1ccc3ccc4cccc5cc-2c1c3c45 | inactive
NC(=O)c1c(Cl)cccc1Cl | inactive
CC=CC(=O)C1=C(C)C=CCC1(C)C | inactive
O=C1OC2(c3ccc(O)cc3Oc3cc(O)ccc32)c2ccccc21 | inactive
OCCN1CCOCC1 | inactive

read-out: not listed separately; test: BSK_BE3C_SRB: Viability Assessment in the BioMAP Diversity Plus: BE3C Assay (AID 2283028); settings: primary human bronchial epithelial cells
In short: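 Primary human bronchial epithelium; chemical dosing, 24 h; 10% TCA fix, 0.1% SRB stain, A560; bidirectional fit vs DMSO baseline.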

Structure (SMILES) | outcome
c1ccc2c(c1)-c1ccc3ccc4cccc5cc-2c1c3c45 | inactive
NC(=O)c1c(Cl)cccc1Cl | inactive
CC=CC(=O)C1=C(C)C=CCC1(C)C | inactive
O=C1OC2(c3ccc(O)cc3Oc3cc(O)ccc32)c2ccccc21 | inactive
OCCN1CCOCC1 | inactive

read-out: Thrombomodulin, THBD (gene 7056); test: BSK_3C_Thrombomodulin: BioMAP Diversity Plus: 3C Assay for Thrombomodulin Biomarker Activity (AID 2283029); settings: primary human endothelial cells (HUVEC); actives raise or lower the signal
In short: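 Primary human umbilical vein endothelial cells (3C system) were exposed to chemical for 24 h, then thrombomodulin levels were measured by ELISA. Activity was fitted bidirectionally against the DMSO negative control as baseline.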

Structure (SMILES) | outcome
c1ccc2c(c1)-c1ccc3ccc4cccc5cc-2c1c3c45 | inactive
NC(=O)c1c(Cl)cccc1Cl | inactive
CC=CC(=O)C1=C(C)C=CCC1(C)C | inactive
O=C1OC2(c3ccc(O)cc3Oc3cc(O)ccc32)c2ccccc21 | inactive
OCCN1CCOCC1 | inactive

read-out: Urokinase-type plasminogen activator receptor (uPAR), PLAUR (gene 5329); test: BSK_4H_uPAR: BioMAP Diversity Plus: 4H Assay for Urokinase-type plasminogen activator receptor (uPAR) Biomarker Activity (AID 2283030); settings: primary human endothelial cells (HUVEC); actives raise or lower the signal
In short: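 HUVEC, 24 h post-dose; uPAR by ELISA; bidirectional fit vs DMSO baseline.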

Structure (SMILES) | AC50 | outcome
c1ccc2c(c1)-c1ccc3ccc4cccc5cc-2c1c3c45 | 10 µM (active) | 
NC(=O)c1c(Cl)cccc1Cl |  | inactive
CC=CC(=O)C1=C(C)C=CCC1(C)C |  | inactive
O=C1OC2(c3ccc(O)cc3Oc3cc(O)ccc32)c2ccccc21 |  | inactive
OCCN1CCOCC1 |  | inactive

Source: PubChem BioAssay (EPA / NIEHS)
